According to PubChem BioAssay (NCATS):
Records with an inconclusive call do not appear. Calls of active or inactive are those of the source. Unless noted, the call rests on the fitted dose curve; in most records, active means well fitted curve in the direction sought with a large enough effect; inconclusive means small, poorly fitted or top-dose-only effect, or another doubt; inactive means no such curve, though single readings can be large; an effect the other way counts as inactive or inconclusive. Peptide text beside a SMILES is read from it.

How the values were obtained:
[1] = molecular target: Cytochrome P450 3A4 (Homo sapiens) (UniProt P08684); test: qHTS Assay for Inhibitors and Substrates of Cytochrome P450 3A4 (AID 884); further: nearly all actives have a fitted effect of over 50% in size; further: potency means the concentration at half of the fitted maximal effect; on activity change, negative = inhibition: on the % scale 0 is the no-effect control and ±100 the full control effect
Summary of the method: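 20 nM human CYP3A4 with 25 uM Luciferin-PPXE (at KM) in 200 mM KPO4, preincubated 10 min with compound; NADPH regeneration started a 60 min RT reaction. Luciferin detected by luminescence, normalized to 57 uM ketoconazole as full inhibition.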

[2] = Confirmation and Secondary Assay for Modulators of Hemoglobin Beta Chain Splicing at IVS2 654 locus (AID 910); further: % of control where 0% means no effect
Summary of the method: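 HeLa cells stably carrying EGFP interrupted by mutant beta-globin IVS2-654 intron (CMV-driven) were treated with compound for 2 days at 37C; corrected splicing was scored as total peak GFP intensity per well (488 nm excitation, 500-520 nm emission).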

[3] = Confirmation and Secondary Assay for Modulators of Hemoglobin Beta Chain Splicing at IVS2 705 locus (AID 930);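 further: HeLa cells stably expressing the EGFP-705 splicing reporter; GFP fluorescence per well restored by corrected splicing of the IVS2-705 intron in EGFP; % of control where 0% means no effect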
Summary of the method: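 HeLa cells stably carrying EGFP interrupted by mutant beta-globin intron 2 (IVS2-705) treated 2 days at 37C with compound; 500 nM antisense PNA as control. Correct splicing read as total peak GFP intensity per well by laser-scanning cytometry.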

[4] = qHTS Assay for Lipid Storage Modulators (AID 1519; calls by dose curve; further: potency means the concentration at half of the fitted maximal effect; on activity change, negative = inhibition: on the % scale 0 is the no-effect control and ±100 the full control effect); settings: Drosophila S3 cells, BODIPY lipid droplet/cell ratio, laser cytometry, cells loaded with oleic acid; for activity change, negative = inhibition: at 57.5 µM (top of the series)
Summary of the method: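 Cells seeded at 5,000 per well were treated with compounds over a concentration series and loaded with oleic acid (400 uM, as added). Lipid droplet fluorescence (488 nm excitation, 500-530 nm channel) was read by laser-scanning cytometry and normalized to 20 uM Triacsin C.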

[5] = measured here: cell count channel max response
[6] = measured here: lipid channel max response

Chain of Cytochrome P450 3A4 (Homo sapiens) (P08684 whole entry, looked up): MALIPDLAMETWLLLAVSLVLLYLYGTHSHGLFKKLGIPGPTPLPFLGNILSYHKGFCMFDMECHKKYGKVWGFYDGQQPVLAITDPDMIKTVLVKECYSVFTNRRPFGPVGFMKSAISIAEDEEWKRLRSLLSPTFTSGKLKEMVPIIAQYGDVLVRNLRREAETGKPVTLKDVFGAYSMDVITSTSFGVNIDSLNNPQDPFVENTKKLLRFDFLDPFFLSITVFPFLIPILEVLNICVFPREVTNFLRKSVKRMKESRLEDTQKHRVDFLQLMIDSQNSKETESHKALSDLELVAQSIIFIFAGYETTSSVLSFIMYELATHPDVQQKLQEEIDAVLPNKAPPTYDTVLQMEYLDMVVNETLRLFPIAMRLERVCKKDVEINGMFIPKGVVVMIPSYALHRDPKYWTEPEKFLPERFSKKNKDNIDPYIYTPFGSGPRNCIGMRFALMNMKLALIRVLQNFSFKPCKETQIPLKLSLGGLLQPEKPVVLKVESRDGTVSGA

Compound	Potency [1]	Potency [2]	Potency [3]	activity change, negative = inhibition [4]	max response [4, 5] [%]	max response [4, 6] [%]	Potency [4]
COc1ccc(-c2cc(=O)c3c(O)c(OC)c(O[C@@H]4OC(COC5OC(C)C(O)C(O)[C@@H]5O)C(O)C(O)C4O)cc3o2)cc1 (some centres not stated)	inactive	inactive	inactive	4.35% (inactive)	13.3	15.5	
CC(CC(O)C1OC1(C)C)C1CCC2(C)C3=CCC4C(C)(C)C(=O)CCC4(C)C3CC[C@@]12C (some centres not stated)	inactive	inactive	inactive	3.08% (inactive)	2.59	11	
CCc1ccc2c(O)c3c(cc2c1C(=O)OC)C(=O)c1c(O)ccc(O)c1C3=O	inactive	inactive	inactive	12.8% (inactive)	5.77	24.1	
CO[C@@]1(NC(=O)CSCC#N)C(=O)N2C(C(=O)O)=C(CSc3nnnn3C)CSC21 (some centres not stated)	inactive	inactive	inactive	5.21% (inactive)	4.52	12.5	
CCC(CO)NCCNC(CC)CO (configuration not stated)	inactive	inactive	inactive	-3.77% (inactive)	8.09	6.63	
COC(=O)c1cc(=O)c(O)c2c(O)c(O)ccc2c1	inactive	inactive	inactive	-1% (inactive)	-7.53	-9.52	
C=CCCCCCCCCCCCC(O)CC(O)CO (configuration not stated) (tested in a mixture with another compound)	inactive	inactive	inactive	11.1% (inactive)	1.75	15.4	
NCCCCC(N)C(=O)NC(Cc1ccc(O)cc1)C(=O)NC(CCCCN)C(=O)O (stereo not drawn) (H-Lys-Tyr-Lys-OH; configuration not given here)	inactive	inactive	inactive	1.3% (inactive)	3.42	5.58	
COc1cc(O)c(C(C)=O)c(OC)c1	25.1 µM (active)	inactive	inactive	4.43% (inactive)	20	28.9	
COC(=O)CCC(C)C1CCC2C3CC[C@H]4CC(O)CC[C@@]4(C)C3CC(O)[C@]12C (some centres not stated)	inactive	inactive	inactive	1.15% (inactive)	-3.87	-3.09	
Cc1cc(O)c2c(c1O)C(=O)c1c(O)cc(C)c(O)c1C2=O	inactive	inactive	inactive	6.96% (inactive)	-16.3	-8.79	
CSc1ncnc2c1ncn2C1OC(CO)C(O)C1O (configuration not stated)	inactive	inactive	inactive	-6.93% (inactive)	-18.3	-24.7	
COC(=O)CC1C(C)(C)C(OC(C)=O)C2[C@H](OC(C)=O)[C@]34O[C@]2(O)[C@]1(C)C3CC[C@]1(C)C4=CC(=O)OC1c1ccoc1 (some centres not stated)	2 µM (active)	inactive	inactive		-16.6	-68.9	15.8 µM (active)
CC(=O)OC1C[C@@]2(C)C(c3ccoc3)OC(=O)C3O[C@@]32[C@]2(C)C(OC(C)=O)CC3C(C)(C)C(OC(C)=O)CC(OC(C)=O)[C@@]3(C)C12 (some centres not stated)	5.01 µM (active)	inactive	inactive	-11.3% (inactive)	-1.68	-11	
O=c1cc(-c2ccc(O)cc2)oc2cc(OC3OC(CO)C(O)C(O)[C@H]3O[C@@H]3OC[C@@](O)(CO)C3O)cc(O)c12 (some centres not stated)	inactive	inactive	inactive	1.57% (inactive)	23.4	26.6	
C/C=C(/C)C(=O)OC1C(OC(C)=O)[C@@]2(CO)C(O)C[C@@]3(C)C(=CCC4[C@@]5(C)CCC(OC6OC(C(=O)O)[C@@H](O[C@@H]7OC(CO)C(O)C(O)C7O)C(O)[C@H]6O[C@@H]6OC(CO)C(O)C(O)C6O)[C@](C)(CO)C5CC[C@@]43C)C2CC1(C)C (some centres not stated)	inactive	inactive	inactive	9.44% (inactive)	18	28.7	
CC1=C(/C=C/C(C)=C/C=C/C(C)=C/C=C/C=C(C)/C=C/C=C(C)/C=C/C(=O)[C@]2(C)CC(O)CC2(C)C)C(C)(C)CC(O)C1 (some centres not stated)	inactive	inactive	inactive	7.14% (inactive)	11.8	22.4	
